# Reference: the supplement of paper PMC9135407
# Where “and” joins values, the source holds several entries; their conditions need not be identical. Equal entries are not always repeated. Structures can show the parent of a compound that is named as a salt. Screen size: about 5,800 compounds; about 620 (11%) showed activity. What follows is part of a selection rich in actives, with near analogues and random picks from the rest. Values without a mark were called inactive.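 The calls were made as follows: active = score above a cut-off or among the top three wells of a plate; in these data no inactive exceeds 0.85.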
# System: primary human hepatic stellate cells (donor 1)
# Experiment: scaled lipid accumulation score (0 = DMSO-like, 1 = nortriptyline-like); higher = stronger HSC inactivation (lipid re-accumulation), active = hit call of the paper
# Details: 48 h
# [1] = library stock concentration: 1 mM
# [2] = library stock concentration: 10 mM
# [3] = library stock concentration: 3.33 mM
# [4] = library stock concentration: 4.9 mM
smiles,measurement,setting,value
CCCCC[C@H](O)/C=C/[C@@H]1[C@@H](C/C=C/CCCC(=O)O)[C@@H](O)C[C@H]1O [5-trans Prostaglandin F2.alpha.],scaled lipid accumulation score,[1],≤ 0
CCCCC[C@H](O)/C=C/[C@@H]1[C@@H](C/C=C/CCCC(=O)O)[C@@H](O)C[C@H]1O [5-trans Prostaglandin F2.alpha. (tromethamine salt)],scaled lipid accumulation score,[1],≤ 0
CC(C)(C)n1nc(Cc2cccc3ccccc23)c2c(N)ncnc21,scaled lipid accumulation score,[1],≤ 0
CCCCC[C@@](C)(O)/C=C/[C@H]1C(=O)C[C@H](O)[C@@H]1C/C=C\CCCC(=O)O [15(R)-15-methyl Prostaglandin D2],scaled lipid accumulation score,[1],≤ 0
CCCCCCCCCCCCCC(=O)N[C@H](C)[C@@H](O)c1ccccc1 [D-erythro-MAPP],scaled lipid accumulation score,[1],≤ 0 and 0.048
CC1(C2CCCC2)Cc2cc(OCC(=O)O)c(Cl)c(Cl)c2C1=O (centres undefined),scaled lipid accumulation score,[2],≤ -0.055
same,scaled lipid accumulation score,library stock concentration: 14 mM,≤ -0.021
N[C@@H](C(=O)N[C@@H]1C(=O)N2C(C(=O)O)=C(CSc3cn[nH]n3)CS[C@H]12)c1ccc(O)cc1,scaled lipid accumulation score,[2],≤ 0
"CCCCC/C=C/C=C1/C=CC(=O)[C@@H]1C/C=C\CCCC(=O)O [15-deoxy-.DELTA.12,14-Prostaglandin A2]",scaled lipid accumulation score,[1],≤ 0
CC(=O)c1ccc2c(c1)N(CCCN(C)C)c1ccccc1S2 [Acepromazine maleate],scaled lipid accumulation score,library stock concentration: 4.5 mM,0.524
CCC(=O)c1ccc2c(c1)N(CCCN(C)C)c1ccccc1S2.Cl [Propionylpromazine hydrochloride],scaled lipid accumulation score,[2],0.862 (active)
CC(=O)c1ccc2c(c1)N(CCCN(C)C)c1ccccc1S2 [Acetopromazine maleate salt],scaled lipid accumulation score,,0.726
CC(=O)c1ccc2c(c1)N(CCCN(C)C)c1ccccc1S2.O=C(O)/C=C\C(=O)O [Acepromazine maleate],scaled lipid accumulation score,[2],0.989 (active)
CC#CCC(C)[C@@H](O)/C=C/[C@@H]1[C@H]2C/C(=C\CCCC(=O)O)C[C@H]2C[C@H]1O (stereo partly drawn) [5-cis-15(R)-Iloprost],scaled lipid accumulation score,[1],≤ 0
CN(C)[C@@H]1C(O)=C(C(N)=O)C(=O)[C@@]2(O)C(O)=C3C(=O)c4c(O)cccc4[C@@](C)(O)[C@H]3[C@H](O)[C@@H]12 [Oxytetracycline hydrochloride],scaled lipid accumulation score,[2],≤ 0
CN(C)[C@@H]1C(O)=C(C(N)=O)C(=O)[C@@]2(O)C(O)=C3C(=O)c4c(O)cccc4[C@@](C)(O)[C@H]3[C@H](O)[C@@H]12 [Oxytetracycline],scaled lipid accumulation score,library stock concentration: 4 mM,0.025
same,scaled lipid accumulation score,[2],≤ 0
CN(C)[C@@H]1C(O)=C(C(N)=O)C(=O)[C@@]2(O)C(O)=C3C(=O)c4c(O)cccc4[C@@](C)(O)[C@H]3[C@H](O)[C@@H]12 [Oxytetracycline dihydrate],scaled lipid accumulation score,,0.056
C[C@@H](O)CN(CCN(C[C@@H](C)O)C[C@@H](C)O)C[C@@H](C)O,scaled lipid accumulation score,[2],≤ 0
NNC(=O)c1ccncc1.Nc1ccc(C(=O)O)c(O)c1 [Pasiniazid],scaled lipid accumulation score,[2],≤ -0.027
C#CCCC[C@@H](O)CCCCCCCCCCC(=O)O [12(S)-hydroxy-16-Heptadecynoic Acid],scaled lipid accumulation score,[1],≤ 0
COC(=O)CCSCc1ccc(-c2onc(C)c2NC(=O)OC(C)c2ccccc2Cl)cc1 (centres undefined),scaled lipid accumulation score,[3],0.07
same,scaled lipid accumulation score,[2],≤ 0
O=C(O)c1c(Sc2ccccc2)c2cc(Cl)ccc2n1Cc1ccc(Cl)cc1,scaled lipid accumulation score,[2],≤ -0.001
Clc1ccc(Cn2c(CN3CCCC3)nc3ccccc32)cc1 [Clemizole hydrochloride],scaled lipid accumulation score,,0.205
Cl.Clc1ccc(Cn2c(CN3CCCC3)nc3ccccc32)cc1 [Clemizole hydrochloride],scaled lipid accumulation score,[2],0.991 (active)
CCCCCC(O)C=CC1C2CC(CO2)C1CC=CCCCC(=O)O (centres undefined),scaled lipid accumulation score,[1],≤ 0 and ≤ -0.021
COCC[n+]1c2c(n(Cc3cnccn3)c1C)C(=O)c1ccccc1C2=O [YM155 (Sepantronium Bromide)],scaled lipid accumulation score,[3],0.529
same,scaled lipid accumulation score,[2],0.748
N#Cc1c(C2CCNCC2)cc(-c2c(O)cccc2OCC2CC2)nc1N [IKK-2 Inhibitor VIII],scaled lipid accumulation score,[3],0.136
Cl.N#CC1=C(N)NC(=C2C(=O)C=CC=C2OCC2CC2)C=C1C1CCNCC1,scaled lipid accumulation score,[2],1.09 (active)
N#Cc1c(C2CCNCC2)cc(-c2c(O)cccc2OCC2CC2)nc1N,scaled lipid accumulation score,library stock concentration: 80 uM,≤ -0.016
same,scaled lipid accumulation score,library stock concentration: 400 uM,≤ -0.016
same,scaled lipid accumulation score,library stock concentration: 2 mM,0.483
"N#CCCc1ccc2c(c1)-c1[nH]c3ccc([N+](=O)[O-])cc3c1CC(=O)N2 [Alsterpaullone, 2-Cyanoethyl]",scaled lipid accumulation score,[3],0.08
CCCCCCCC/C=C\CCCCCCCCCCCCCC(=O)N[C@@H](CO)[C@H](O)/C=C/CCCCCCCCCCCCC [Nervonic Ceramide],scaled lipid accumulation score,[1],0.002
CCCCC[C@@H](O)/C=C/[C@H]1[C@H](O)CC(=O)[C@@H]1C/C=C\CCCC(=O)O [15(R)-Prostaglandin E2],scaled lipid accumulation score,[1],≤ 0
CN1CCN(CCCN2c3ccccc3Sc3ccc(C(F)(F)F)cc32)CC1 [Trifluoperazine],scaled lipid accumulation score,[4],0.434
CN1CCN(CCCN2c3ccccc3Sc3ccc(C(F)(F)F)cc32)CC1 [Trifluoperazine dihydrochloride],scaled lipid accumulation score,,0.393
CN1CCN(CCCN2c3ccccc3Sc3ccc(C(F)(F)F)cc32)CC1.Cl.Cl [Trifluoperazine],scaled lipid accumulation score,library stock concentration: 10.4 mM,0.892 (active)
CN1CCN(CCCN2c3ccccc3Sc3ccc(C(F)(F)F)cc32)CC1.Cl.Cl [Trifluoperazine dihydrochloride],scaled lipid accumulation score,[2],0.914 (active)
CN1CCN(CCCN2c3ccccc3Sc3ccc(C(F)(F)F)cc32)CC1,scaled lipid accumulation score,[2],0.99 (active)
CN1CCN(CCCN2c3ccccc3Sc3ccc(C(F)(F)F)cc32)CC1 [Trifluoperazine 2HCl],scaled lipid accumulation score,[3],≤ 0
same,scaled lipid accumulation score,[2],0.815
CCSc1ccc2c(c1)N(CCCN1CCN(C)CC1)c1ccccc1S2 [Thiethylperazine malate],scaled lipid accumulation score,,0.362
CN(C)CCCN1c2ccccc2Sc2ccc(C(F)(F)F)cc21 [Triflupromazine hydrochloride],scaled lipid accumulation score,,0.585
same,scaled lipid accumulation score,library stock concentration: 5.1 mM,0.697
same,scaled lipid accumulation score,[2],0.508 and 0.792
CN1CCN(CCCN2c3ccccc3Sc3ccc(C(F)(F)F)cc32)CC1 [Trifluoperazine hydrochloride],scaled lipid accumulation score,[2],0.396
O=C(O)CCC/C=C\C[C@@H]1[C@@H](/C=C/[C@@H](O)COc2cccc(C(F)(F)F)c2)[C@H](O)C[C@@H]1O [Fluprostenol],scaled lipid accumulation score,[1],0.005 and ≤ -0.021
Cn1c(=O)cc(N2CCC[C@@H](N)C2)n(Cc2cc(F)ccc2C#N)c1=O [Trelagliptin],scaled lipid accumulation score,[3],≤ -0.009
same,scaled lipid accumulation score,[2],≤ 0
O=C(O)CCC/C=C\C[C@H]1C(=O)C=C[C@@H]1/C=C/[C@@H](O)CCc1ccccc1 [17-phenyl trinor Prostaglandin A2],scaled lipid accumulation score,[1],≤ 0
Cc1cc([N+](=O)[O-])ccc1NS(=O)(=O)c1cc(Cl)ccc1Cl,scaled lipid accumulation score,[3],≤ -0.009
same,scaled lipid accumulation score,[2],0.147
Nc1nc2c(cnn2CCc2ccccc2)c2nc(-c3ccco3)nn12,scaled lipid accumulation score,[2],0.583
CCCCC[C@@](C)(O)/C=C/[C@H]1[C@H](O)CC(=O)[C@@H]1C/C=C\CCCC(=O)O [15(R)-15-methyl Prostaglandin E2],scaled lipid accumulation score,[1],≤ 0
CCCCC/C=C\C/C=C\C/C=C\C/C=C\CCCC(=O)O[C@@H](CO)COCCCCCCCCCCCCCCCC [1-Hexadecyl-2-arachidonoyl-glycerol],scaled lipid accumulation score,[1],0.044
CC(C)Oc1ccc(C(=O)N[C@H](CNC(=O)CN(C)C)Cc2ccc(-c3cn4cccc([C@H](C)O)c4n3)cc2)cc1Cl [listing 1 of 2 here],scaled lipid accumulation score,[2],0.882 (active)
CC(C)Oc1ccc(C(=O)N[C@H](CNC(=O)CN(C)C)Cc2ccc(-c3cn4cccc([C@H](C)O)c4n3)cc2)cc1Cl [listing 2 of 2 here],scaled lipid accumulation score,[3],0.464
CCCCCCCC/C=C\CCCCCCCC(=O)N[C@H](CO)Cc1ccc(O)cc1,scaled lipid accumulation score,[1],≤ 0
COCCOc1cc2ncnc(Cl)c2cc1OCCOC,scaled lipid accumulation score,[2],≤ 0
CN1[C@@H](CC(=O)c2ccccc2)CCC[C@H]1C[C@H](O)c1ccccc1 [Lobeline hydrochloride],scaled lipid accumulation score,[2],≤ 0 and 0.256
O=C(O)COCCN1CCN([C@H](c2ccccc2)c2ccc(Cl)cc2)CC1,scaled lipid accumulation score,[2],≤ 0
CN1CCC[C@@H]1CCO[C@](C)(c1ccccc1)c1ccc(Cl)cc1.O=C(O)/C=C/C(=O)O [Clemastine fumarate],scaled lipid accumulation score,[2],0.861 (active)
CN1[C@@H](CC(=O)c2ccccc2)CCC[C@H]1C[C@H](O)c1ccccc1 [Lobeline alpha (-) hydrochoride],scaled lipid accumulation score,,0.216
CN1CCC[C@@H]1CCO[C@](C)(c1ccccc1)c1ccc(Cl)cc1 [Clemastine],scaled lipid accumulation score,[2],0.362
CN(C)C(=O)C(CCN1CCC(O)(c2ccc(Cl)cc2)CC1)(c1ccccc1)c1ccccc1 [Loperamide hydrochloride],scaled lipid accumulation score,,0.682
same,scaled lipid accumulation score,[2],0.699 and 0.787
CN1CCC[C@@H]1CCO[C@](C)(c1ccccc1)c1ccc(Cl)cc1 [Clemastine fumarate] [listing 1 of 2 here],scaled lipid accumulation score,,0.619
O=C(O)COCCN1CCN(C(c2ccccc2)c2ccc(Cl)cc2)CC1 (centres undefined) [Cetirizine hydrochloride],scaled lipid accumulation score,[2],≤ -0.027
CSc1ccc2c(c1)N(CCC1CCCCN1C)c1ccccc1S2 (centres undefined) [Thioridazine hydrochloride],scaled lipid accumulation score,,0.711
same,scaled lipid accumulation score,[4],0.586
same,scaled lipid accumulation score,[2],0.072 and 0.283
CN(C)C(=O)C(CCN1CCC(O)(c2ccc(Cl)cc2)CC1)(c1ccccc1)c1ccccc1 [Loperamide HCl],scaled lipid accumulation score,[3],0.485
same,scaled lipid accumulation score,[2],0.611
CN1[C@@H](CC(=O)c2ccccc2)CCC[C@H]1C[C@H](O)c1ccccc1 [alpha-Lobeline hydrochloride],scaled lipid accumulation score,[2],0.493
CN1CCC[C@@H]1CCO[C@](C)(c1ccccc1)c1ccc(Cl)cc1 [Clemastine Fumarate],scaled lipid accumulation score,[3],0.249
same,scaled lipid accumulation score,[2],0.819
CN1CCCC1CCOC(C)(c1ccccc1)c1ccc(Cl)cc1.O=C(O)/C=C/C(=O)O (centres undefined) [Clemastine fumarate],scaled lipid accumulation score,[2],0.942 (active)
O=C(O)COCCN1CCN(C(c2ccccc2)c2ccc(Cl)cc2)CC1 (centres undefined) [Cetirizine dihydrochloride],scaled lipid accumulation score,,0.024
same,scaled lipid accumulation score,[2],0.244 and ≤ -0.001
CN1CCC[C@@H]1CCO[C@](C)(c1ccccc1)c1ccc(Cl)cc1 [Clemastine fumarate] [listing 2 of 2 here],scaled lipid accumulation score,library stock concentration: 5.8 mM,0.885 (active)
O=C(O)COCCN1CCN(C(c2ccccc2)c2ccc(Cl)cc2)CC1 (centres undefined) [Cetirizine],scaled lipid accumulation score,[2],≤ 0
CN1[C@@H](CC(=O)c2ccccc2)CCC[C@H]1C[C@H](O)c1ccccc1,scaled lipid accumulation score,[2],≤ 0
O=C(O)COCCN1CCN(C(c2ccccc2)c2ccc(Cl)cc2)CC1 (centres undefined) [Cetirizine DiHCl],scaled lipid accumulation score,[3],≤ 0
same,scaled lipid accumulation score,[2],≤ 0
CN1[C@@H](CC(=O)c2ccccc2)CCC[C@H]1C[C@H](O)c1ccccc1 [Lobeline],scaled lipid accumulation score,library stock concentration: 5.9 mM,≤ -0.006
CSc1ccc2c(c1)N(CCC1CCCCN1C)c1ccccc1S2 (centres undefined) [Thioridazine HCl],scaled lipid accumulation score,library stock concentration: 5.4 mM,0.47
